Compound activity deposited in PubChem by NMMLSC.
Anthrax LF inh2: Bacillus anthracis LF protease inhibitors, primary screen, biochemical, multiplex microsphere, MLPCN library; inhibition, % at 10 µM; 0.12% of 360,000 active; Lethal factor (Bacillus anthracis), P15917; multiplex microsphere protease cleavage assay; also: plate controls were buffer without enzyme for full effect and enzyme alone for no effect
BoNT-A LC inh2: BoNT/A light chain protease inhibitors, primary screen, biochemical, flow cytometry, MLPCN library. Botulinum neurotoxin type A light chain protease (Clostridium botulinum A str. ATCC 3502). multiplex microsphere protease substrate cleavage. 0.17% of 360,000 active. AID 588499, 2011. inhibition, % at 10 µM; also: plate controls were buffer without enzyme for full effect and enzyme alone for no effect
Bead autofluor: compound fluorescence in toxin protease inhibitor counterscreen | AID 624483 | 3.1% of 360,000 active | fluorescence intensity (test concentration not listed) | compound autofluorescence counterscreen, microsphere flow cytometry; stronger effect = higher value; in the data active = fluorescence intensity above about 16000; inconclusive = no clear call, values can overlap the other calls
BoNT-F LC inh: BoNT/F light chain protease inhibitors, primary screen, biochemical, flow cytometry, MLPCN library. Botulinum neurotoxin type F light chain protease (Clostridium botulinum). inhibition, % at 10 µM. 0.22% of 360,000 active. AID 588497, 2011. Multiplex microsphere protease cleavage assay; in the data active = inhibition above about 35%, passing the limit was not always enough; inconclusive = no clear call, values can overlap the other calls; also: plate controls were buffer without enzyme for full effect and enzyme alone for no effect
An asterisk follows results filed as active; ? = inconclusive. Most compounds without a hit are left out; they make up all but 3.5% or so of the library. Rule as the data show it, unless noted: active = inhibition above about 30%; inconclusive = no clear call, values can overlap the other calls; inactive = below that.

SMILES	Anthrax LF inh2	BoNT-A LC inh2	Bead autofluor	BoNT-F LC inh
Cc1ccc(C(=O)Nc2ccc(Br)c(C(F)(F)F)c2)cc1	-1.3	-1.1	16589*	-4.4
CCOC(=O)CSc1nnc(Cc2cc(=O)[nH]c(=O)[nH]2)n1-c1cccc(OC)c1	-13.9	?	21403*	-1.2
COc1ccc(-n2nc(N)c(C(N)=O)n2)cc1	-9.4	-0.1	4591	-0.5
Cc1onc(-c2ccccc2Cl)c1C(=O)Nc1ccc(OCC(=O)N2CCOCC2)cc1	-0.6	-0.1	16183*	-1.7
O=S(=O)(c1ccc(NC(=S)N/N=C/c2ccc(Oc3ccccc3)cc2)cc1)N1CCOCC1	-3.0	-0.4	1982	-6.8
C#CCNC(=O)C[C@@H]1C[C@@]2(C(=O)OCC)CCC=C2N(Cc2ccc(Cl)cc2Cl)C1=O	2.7	0.4	5858	1.9
COc1ccccc1C(=O)NC(CCSC)C(=O)OCC(=O)N1CCCC1=O (centres undefined)	9.2	1.0	8600	2.2
FC(F)(F)Oc1ccc(Nc2nc(N3CCOCC3)nc(N3CCOCC3)n2)cc1	2.1	-0.6	4520	4.5
COC(=O)Nc1ccc(S(=O)(=O)NCCCCCC(=O)O)cc1	-5.3	-0.6	4300	-2.3
O=C(COC(=O)/C=C/c1ccccc1[N+](=O)[O-])Nc1ccc2[nH]c(=O)[nH]c2c1	-4.5	-0.4	3656	-16.0
CSc1ccccc1N1CCN(C(=O)Nc2ccc3c(c2)NC(=O)CO3)CC1	-9.4	?	21233*	0.5
CCCCn1c(SCC(=O)NCc2ccco2)nc2c(sc3ccccc32)c1=O	-0.7	?	22504*	-1.0
O=C(/C=C/c1cccc(F)c1)OCC(=O)N1CCc2ccccc21	-3.5	-2.2	?	-10.0
Cc1ccc(CNC(=O)C2CCCN2C(=O)Nc2ccc(C)cc2)cc1 (centres undefined)	2.0	-2.2	3392	7.9
CCOC(=O)N1CCN(S(=O)(=O)c2ccc(C)c(C)c2)CC1	0.8	?	23015*	3.3
CCOC(=O)c1ccc(NC(=O)C2CCCO2)cc1 (centres undefined)	1.3	-0.8	4299	-8.8
CC1(c2nnc(-c3cccc(Cl)c3)o2)CC(c2ccccc2Br)=NO1 (centres undefined)	-3.4	0.0	3435	-1.4
OC(CNC1CCCC1)COc1c(F)cc(Br)cc1F (centres undefined)	-3.8	0.3	16538*	-0.4
COc1ccc(NC(=O)COC(=O)c2cc(OC)c(OC)cc2NC(=O)c2ccco2)cc1OC	-3.2	-0.4	21054*	-2.5
O=C(CCC(=O)OCC(F)(F)C(F)F)Nc1ccc(Cl)cc1	-12.9	?	17876*	6.5
O=C(Nc1ccsc1C(=O)NC1CCCCC1)c1ccccc1	-0.8	?	20407*	-2.4
CCCc1nnc2n1N=C(c1ccc(C)cc1)CS2	-0.7	2.5	5668	-0.5
COc1cc2nc(SCc3ccc(C(F)(F)F)cc3)n(Cc3cccs3)c(=N)c2cc1OC	-15.6	0.3	8413	6.1
Cc1c(C(=O)O)oc2ccc(S(=O)(=O)NCc3ccc(F)cc3)cc12	-2.3	-1.6	24054*	-5.6
COCc1cc(=O)[nH]c(SCCS(=O)(=O)c2ccc(Cl)cc2Cl)n1	-0.5	-9.7	4334	?
SMILES	Anthrax LF inh2	BoNT-A LC inh2	Bead autofluor	BoNT-F LC inh
Cc1nc2nc(CNC(=O)OC(C)(C)C)nn2c(C)c1CCC(=O)Nc1ccc2c(c1)OCO2	-0.6	0.4	5376	-4.0
O=C(c1csc2ccccc12)N1CCCCCC1	1.5	-1.8	20758*	-1.7
CCOc1ccccc1N1CCN(CC(=O)Nc2ccnn2C2CCCC2)CC1	-6.8	-0.3	3366	-4.3
O=C(CCOc1ccccc1)Nc1ccccc1F	2.9	1.8	3515	-13.4
O=C(NCC(F)(F)F)Nc1ccccn1	-2.0	?	19809*	-0.4
Cc1c(NC(=O)C(C)OC(=O)c2cccnc2Cl)c(=O)n(-c2ccccc2)n1C (centres undefined)	-0.3	-0.4	3533	-6.9
CCN(CC)c1ccc(/C=N/Nc2ccccc2)c(O)c1	-1.5	1.7	22767*	-0.2
COC(=O)c1ccc2c(c1)NC(=O)C(N1CCCCC1)S2 (centres undefined)	-1.0	0.5	22781*	0.3
CCOCC(=O)Nc1cc(-c2cn3cccnc3n2)ccc1C	-1.9	?	22267*	-5.8
O=C(N/N=C/c1ccc(N2CCOCC2)o1)c1ccccc1[N+](=O)[O-]	-0.2	0.1	2343	-2.2
COCC(C)NS(=O)(=O)c1ccc(C(=O)NC(Cc2ccccc2)c2ccccc2)cc1 (centres undefined)	-0.1	0.5	3494	26.9
CCOc1ccc(OCCSc2nc(C)cc(=O)[nH]2)cc1	-0.2	-0.3	2771	-1.6
O=C(CCCn1c(=S)[nH]c2ccc(Br)cc2c1=O)N1CCN(c2ccccn2)CC1	-6.6	-2.2	16819*	-5.8
CSc1ccccc1C(=O)NCc1ccc2c(c1)OCO2	-2.1	0.8	20402*	-1.5
O=C(NCc1ccccc1F)C1CC(=O)N(c2ccc3c(c2)OCCO3)C1 (centres undefined)	-0.5	1.4	?	9.0
CC(C)(C)/C(O)=C(/C#N)c1nc2ccccc2[nH]1	-1.3	?	23471*	-6.1
CCn1nc(NC(=O)c2ccncc2)c2cc3ccc(C)cc3nc21	0.9	-2.6	20719*	-3.4
COCCNC(=O)C(=O)NCC1OCCN1S(=O)(=O)c1ccc(F)cc1 (centres undefined)	-3.6	-0.9	6082	-4.5
Cc1nnc(C)n1/N=C/c1ccc(C(=O)O)cc1	2.8	0.2	22576*	0.8
O=C(c1ccc2ccccc2c1)N1CCN(c2ccccc2)CC1	-0.7	?	19676*	-0.8
CCN(CC)c1ccc(/C=N/Nc2cccc(C)c2)c(O)c1	0.0	1.5	2470	-8.1
CC(NC(=O)COC(=O)C1CC2CCCC(C1)C2=O)c1ccccc1 (centres undefined)	-1.5	-0.5	3985	-5.5
Cn1cccc1Cc1nnc(SCC(=O)NCC2CCCO2)n1CCc1ccccc1 (centres undefined)	-7.9	?	22577*	1.8
COc1ccc(C(C#N)c2ccc(=O)[nH]n2)cc1 (centres undefined)	2.0	-0.4	2131	0.4
Cc1cc(C)n2nc(SC(C)C(=O)N3CCC4(CC3)OCCO4)nc2n1 (centres undefined)	-1.4	?	24597*	-5.6
SMILES	Anthrax LF inh2	BoNT-A LC inh2	Bead autofluor	BoNT-F LC inh
Cc1nnc(N2CCCC(C(=O)NCc3cccc(F)c3)C2)c2nn(-c3ccccc3)c(C)c12 (centres undefined)	3.6	-2.7	16533*	19.0
Cc1cc(N2CCN(C(c3ccnc4ccccc34)c3nnnn3-c3c(C)cccc3C)CC2)c2ccccc2n1 (centres undefined)	-3.8	-0.6	6095	-4.4
CCSc1nnc2n1C(C)(C)Cc1ccccc1-2	0.3	-0.1	2678	1.3
CCc1nn2c(NCCOC)cc(C)nc2c1-c1ccc(F)cc1	-3.0	-0.2	3879	-7.7
Oc1c(N=Nc2ccccn2)ccc2ccccc12	12.4	35.6*	6158	-16.7
Cc1cccc(NC(=O)CCSc2nncn2C)c1	-1.4	2.1	22260*	3.7
CCN(c1ccccc1)S(=O)(=O)c1ccc(Cl)c(NC(=O)CN2C(=O)NC3(CCCC3)C2=O)c1	1.1	-0.7	4570	-8.8
